# Experimental data as given in PubChem BioAssay (NCI).
# Compounds without any hit were thinned out: in the full panel of roughly 79,000, 15% have a hit. Values without a mark were called inactive. Activity calls are given as the source filed them. Cut-off read from the data, not from the text of the source: active = growth inhibition above about 70%; inactive = the rest.
# Legend:
# [1] = NCI Yeast Anticancer Drug Screen. Data for the rad52 strain (AID 147);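 note: 0% = growth of vehicle-treated control cultures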; details: S. cerevisiae rad52 mutant growth inhibition, stronger effect = higher value
# Method in brief: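 Measured: yeast growth inhibition. System: strain with a defined DNA damage repair alteration. Reference: vehicle-treated control cultures.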
# [2] = NCI Yeast Anticancer Drug Screen. Data for the rad50EPP+ strain (AID 151);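 note: 0% = growth of vehicle-treated control cultures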; details: S. cerevisiae rad50 mutant strain, stronger effect = higher value
# Method in brief: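 One strain with a rad50 alteration (rad50EPP+) was compound-treated, its growth then compared to that of vehicle controls.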
# [3] = NCI Yeast Anticancer Drug Screen. Data for the mgt1 strain (AID 153); details: S. cerevisiae mgt1 mutant growth inhibition, stronger effect = higher value
# Method in brief: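 After exposure of the mgt1 yeast mutant to compound, growth was measured and reported as inhibition compared with vehicle controls.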
# [4] = NCI Yeast Anticancer Drug Screen. Data for the rad50 strain (AID 155);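 note: 0% = growth of vehicle-only cultures of the same strain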; details: S. cerevisiae rad50 strain growth inhibition, stronger effect = higher value
# Method in brief: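 A DNA repair-deficient yeast mutant serves as the test organism; compound-induced growth inhibition is calculated against vehicle-treated cells.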
# [5] = NCI Yeast Anticancer Drug Screen. Data for the mec2-1 strain (AID 157); details: S. cerevisiae mec2-1 strain, stronger effect = higher value
# Method in brief: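 Test agents were screened against the mec2-1 yeast strain, with defined DNA repair or cell cycle alteration. Growth was scored as inhibition against vehicle-only controls.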
# [6] = NCI Yeast Anticancer Drug Screen. Data for the rad14 strain (AID 159);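 note: 0% = growth of vehicle-treated control cultures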; details: S. cerevisiae rad14 strain growth inhibition, stronger effect = higher value
# Method in brief: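 Vehicle-treated cultures served as the baseline for growth inhibition of a DNA repair-mutant yeast strain exposed to each compound.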
# [7] = NCI Yeast Anticancer Drug Screen. Data for the sgs1 mgt1 strain (AID 161);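 note: 0% = growth of cultures given vehicle only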; details: S. cerevisiae sgs1 mgt1 strain, stronger effect = higher value
# Method in brief: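 Genetically altered yeast, compound exposure, growth inhibition relative to vehicle.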
# [8] = NCI Yeast Anticancer Drug Screen. Data for the CLN2oe strain (AID 163);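 note: 0% = growth of vehicle-only control cultures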; details: S. cerevisiae CLN2oe strain, stronger effect = higher value
# Method in brief: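 Here, growth inhibition in a cell-cycle-altered yeast strain after compound exposure was quantified against vehicle control growth.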
# [9] = NCI Yeast Anticancer Drug Screen. Data for the cln2 rad14 strain (AID 165);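 note: 0% = growth equal to vehicle treated cultures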; details: S. cerevisiae cln2 rad14 strain, stronger effect = higher value
# Method in brief: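 Growth of compound-exposed yeast (cln2 rad14 genotype) measured and expressed as inhibition relative to vehicle.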
# [10] = NCI Yeast Anticancer Drug Screen. Data for the bub3 strain (AID 167); details: S. cerevisiae bub3 mutant strain, stronger effect = higher value
# Method in brief: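 Inhibition values come from growth of compound-treated mutant yeast normalised to vehicle-treated controls.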
# [11] = NCI Yeast Anticancer Drug Screen. Data for the mlh1 strain (AID 171);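 note: 0% = growth of vehicle-treated control cultures of the same strain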; details: S. cerevisiae mlh1 strain growth inhibition, stronger effect = higher value
# Method in brief: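 Here the genetically defined yeast mutant is grown with each compound, and the extent to which its growth falls below that of vehicle-exposed cells is reported.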
# [12] = NCI Yeast Anticancer Drug Screen. Data for the sgs1 strain (AID 173);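 note: 0% = growth of vehicle-only control cultures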; details: S. cerevisiae sgs1 mutant, stronger effect = higher value
# Method in brief: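 Relative growth inhibition, referenced to vehicle, was determined in a yeast strain with a defined alteration affecting DNA damage repair or cell cycle control after compound exposure.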
# [13] = NCI Yeast Anticancer Drug Screen. Data for the rad18 strain (AID 177); details: S. cerevisiae rad18 mutant growth inhibition, stronger effect = higher value
# Method in brief: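 Screen uses a yeast strain with a defined lesion in DNA damage repair; compound effect is read as loss of growth compared to untreated vehicle cultures.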
# [14] = NCI Yeast Anticancer Drug Screen. Data for the wt2 strain (AID 169);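 note: 0% = growth of vehicle-treated yeast cultures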; details: S. cerevisiae wt2 strain growth inhibition, stronger effect = higher value
# Method in brief: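 Genetically defined yeast strains from a DNA-repair/cell-cycle panel were used. Compound-exposed yeast growth was measured, and the inhibition was calculated relative to vehicle treatment.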
# [15] = at 5.0 µM (retest, dose inferred, filed as 0.5)
# [16] = at 50.0 µM (retest, dose inferred, filed as 5.0)
smiles,measurement,setting,value
CC(C)(C)CC(C)(C)c1cc(O)c(O)c(CN2CCCCC2)c1,growth inhibition,[1]; at 1.2 µM,-2%
same,growth inhibition,[1]; at 3.7 µM,-3%
same,growth inhibition,[1]; at 11.0 µM,1%
same,growth inhibition,[1]; at 33.0 µM,12%
same,growth inhibition,[1]; at 100.0 µM,32%
same,growth inhibition,[2]; at 1.2 µM,-5%
same,growth inhibition,[2]; at 3.7 µM,-6%
same,growth inhibition,[2]; at 11.0 µM,-12%
same,growth inhibition,[2]; at 33.0 µM,-14%
same,growth inhibition,[2]; at 100.0 µM,-11%
same,growth inhibition,[3]; at 1.2 µM,-1%
same,growth inhibition,[3]; at 3.7 µM,-1%
same,growth inhibition,[3]; at 11.0 µM,0%
same,growth inhibition,[3]; at 33.0 µM,3%
same,growth inhibition,[3]; at 100.0 µM,67%
same,growth inhibition,[4]; at 1.2 µM,-1%
same,growth inhibition,[4]; at 3.7 µM,0%
same,growth inhibition,[4]; [15],5%
same,growth inhibition,[4]; at 11.0 µM,9%
same,growth inhibition,[4]; at 33.0 µM,9%
same,growth inhibition,[4]; [16],54%
same,growth inhibition,[4]; at 50.0 µM,71.8% (active)
same,growth inhibition,[4]; at 100.0 µM,25%
same,growth inhibition,[5]; at 1.2 µM,0%
same,growth inhibition,[5]; at 3.7 µM,1%
same,growth inhibition,[5]; [15],16%
same,growth inhibition,[5]; at 11.0 µM,2%
same,growth inhibition,[5]; at 33.0 µM,7%
same,growth inhibition,[5]; [16],11%
same,growth inhibition,[5]; at 50.0 µM,57.9%
same,growth inhibition,[5]; at 100.0 µM,24%
same,growth inhibition,[6]; at 1.2 µM,-1%
same,growth inhibition,[6]; at 3.7 µM,2%
same,growth inhibition,[6]; at 11.0 µM,10%
same,growth inhibition,[6]; at 33.0 µM,30%
same,growth inhibition,[6]; at 100.0 µM,68%
same,growth inhibition,[7]; [15],-5%
same,growth inhibition,[7]; [16],35%
same,growth inhibition,[7]; at 50.0 µM,57.4%
same,growth inhibition,[8]; at 1.2 µM,-3%
same,growth inhibition,[8]; at 3.7 µM,1%
same,growth inhibition,[8]; at 11.0 µM,0%
same,growth inhibition,[8]; at 33.0 µM,9%
same,growth inhibition,[8]; at 100.0 µM,49%
same,growth inhibition,[9]; [15],-22%
same,growth inhibition,[9]; [16],13%
same,growth inhibition,[9]; at 50.0 µM,73.7% (active)
same,growth inhibition,[10]; at 1.2 µM,-3%
same,growth inhibition,[10]; at 3.7 µM,2%
same,growth inhibition,[10]; [15],-13%
same,growth inhibition,[10]; at 11.0 µM,-30%
same,growth inhibition,[10]; at 33.0 µM,17%
same,growth inhibition,[10]; [16],59%
same,growth inhibition,[10]; at 50.0 µM,78.6% (active)
same,growth inhibition,[10]; at 100.0 µM,27%
same,growth inhibition,[11]; at 1.2 µM,3%
same,growth inhibition,[11]; at 3.7 µM,3%
same,growth inhibition,[11]; at 11.0 µM,4%
same,growth inhibition,[11]; at 33.0 µM,-24%
same,growth inhibition,[11]; at 100.0 µM,55%
same,growth inhibition,[12]; at 1.2 µM,1%
same,growth inhibition,[12]; at 3.7 µM,1%
same,growth inhibition,[12]; at 11.0 µM,7%
same,growth inhibition,[12]; at 33.0 µM,24%
same,growth inhibition,[12]; at 100.0 µM,63%
same,growth inhibition,[13]; at 1.2 µM,5%
same,growth inhibition,[13]; at 3.7 µM,3%
same,growth inhibition,[13]; at 11.0 µM,-38%
same,growth inhibition,[13]; at 33.0 µM,28%
same,growth inhibition,[13]; at 100.0 µM,62%
COc1ccc(C(NCCNC(c2ccc(OC)c(OC)c2)c2cc3c(cc2O)OCO3)c2cc3c(cc2O)OCO3)cc1OC (stereo not given),growth inhibition,[1]; at 1.2 µM,-1%
same,growth inhibition,[1]; at 3.7 µM,-6%
same,growth inhibition,[1]; at 11.0 µM,7%
same,growth inhibition,[1]; at 33.0 µM,89% (active)
same,growth inhibition,[1]; at 100.0 µM,99% (active)
same,growth inhibition,[3]; at 1.2 µM,2%
same,growth inhibition,[3]; at 3.7 µM,4%
same,growth inhibition,[3]; at 11.0 µM,3%
same,growth inhibition,[3]; at 33.0 µM,3%
same,growth inhibition,[3]; at 100.0 µM,99% (active)
same,growth inhibition,[4]; at 1.2 µM,4%
same,growth inhibition,[4]; at 3.7 µM,-10%
same,growth inhibition,[4]; [15],-12%
same,growth inhibition,[4]; at 11.0 µM,19%
same,growth inhibition,[4]; at 33.0 µM,74% (active)
same,growth inhibition,[4]; [16],7%
same,growth inhibition,[4]; at 50.0 µM,38.2%
same,growth inhibition,[4]; at 100.0 µM,99% (active)
same,growth inhibition,[5]; at 1.2 µM,-1%
same,growth inhibition,[5]; at 3.7 µM,1%
same,growth inhibition,[5]; [15],-11%
same,growth inhibition,[5]; at 11.0 µM,9%
same,growth inhibition,[5]; at 33.0 µM,78% (active)
same,growth inhibition,[5]; [16],95% (active)
same,growth inhibition,[5]; at 50.0 µM,27.9%
same,growth inhibition,[5]; at 100.0 µM,99% (active)
same,growth inhibition,[6]; at 1.2 µM,1%
same,growth inhibition,[6]; at 3.7 µM,5%
same,growth inhibition,[6]; at 11.0 µM,27%
same,growth inhibition,[6]; at 33.0 µM,92% (active)
same,growth inhibition,[6]; at 100.0 µM,99% (active)
same,growth inhibition,[7]; [15],4%
same,growth inhibition,[7]; [16],48%
same,growth inhibition,[7]; at 50.0 µM,72.2% (active)
same,growth inhibition,[8]; at 1.2 µM,-6%
same,growth inhibition,[8]; at 3.7 µM,1%
same,growth inhibition,[8]; at 11.0 µM,7%
same,growth inhibition,[8]; at 33.0 µM,18%
same,growth inhibition,[8]; at 100.0 µM,98% (active)
same,growth inhibition,[9]; [15],-29%
same,growth inhibition,[9]; [16],23%
same,growth inhibition,[9]; at 50.0 µM,41.2%
same,growth inhibition,[10]; at 1.2 µM,-1%
same,growth inhibition,[10]; at 3.7 µM,-6%
same,growth inhibition,[10]; [15],-21%
same,growth inhibition,[10]; at 11.0 µM,0%
same,growth inhibition,[10]; at 33.0 µM,15%
same,growth inhibition,[10]; [16],28%
same,growth inhibition,[10]; at 50.0 µM,54.8%
same,growth inhibition,[10]; at 100.0 µM,98% (active)
same,growth inhibition,[14]; at 1.2 µM,-1%
same,growth inhibition,[14]; at 3.7 µM,-2%
same,growth inhibition,[14]; at 11.0 µM,7%
same,growth inhibition,[14]; at 33.0 µM,50%
same,growth inhibition,[14]; at 100.0 µM,99% (active)
same,growth inhibition,[11]; at 1.2 µM,2%
same,growth inhibition,[11]; at 3.7 µM,1%
same,growth inhibition,[11]; at 11.0 µM,12%
same,growth inhibition,[11]; at 33.0 µM,84% (active)
same,growth inhibition,[11]; at 100.0 µM,99% (active)
